Drawing on PubChem BioAssay (Tox21), this text covers Potency and outcome for eleven molecules.

Experiment [1] can be described thus: qHTS assay to identify small molecule agonists of the vitamin D receptor (VDR) signaling pathway - cell viability counter screen (AID 743224). Further: nearly all actives have a fitted effect of over 50% in size. Further: potency means the concentration at half of the fitted maximal effect. A digest of the protocol: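 VDR-bla cells, 4 h after plating, exposed to compounds for 16 h at 37C; viability then read in the same wells as CellTiter-Glo luminescence after 30 min at room temperature, following the bla FRET read.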
(In general: qHTS replaces the single test concentration by a dilution series.)

Experiment [2] is described as follows: qHTS assay to identify small molecule antagonists of the vitamin D receptor (VDR) signaling pathway - cell viability counter screen (AID 743225). Further: nearly all actives have a fitted effect of over 50% in size. A digest of the protocol: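 Same-well multiplex: following 16 h treatment of HEK 293T cells carrying a UAS-driven beta-lactamase reporter with compound and agonist (3 nM final), and a 2 h FRET substrate step, CellTiter-Glo was added and luminescence read after 30 min.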

A short description of experiment [3]: qHTS assay to identify small molecule agonists of the NFkB signaling pathway (AID 1159509; active means well fitted curve in the direction sought with a large enough effect in the signal ratio in the repeat runs, not every such curve was filed as active; the % refers to the signal ratio; further: series mostly up to about 61 µM). The method in brief: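 ME-180 NFkB-bla, 2,000 cells/well, overnight plating; cpd pinned in DMSO, 5 h 37 C; B/G FRET substrate 1.5 h RT; ex 405, em 460/530 nm.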
The nature of experiment [4]: qHTS assay to identify small molecule agonists of the NFkB signaling pathway - cell viability counter screen (AID 1159515; calls by dose curve; further: series mostly up to about 61 µM; nearly all actives have a fitted effect of over 55% in size). The method in brief: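 NFkB-bla ME-180 cells, 2,000/well, plated overnight at 37 C; compound added for 5 hr at 37 C. Viability read in the same wells as the bla reporter, by CellTiter-Glo luminescence after 30 min at room temperature.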
Experiment [5] in a line: qHTS assay to identify small molecule agonists of the endoplasmic reticulum stress response signaling pathway (AID 1159516; active means well fitted activation curve with a large enough effect in the signal ratio in the repeat runs, not every such curve was filed as active; the % refers to the signal ratio). A digest of the protocol:
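CellSensor ESRE-bla HeLa cells, 1,500 per well, plated overnight, then exposed to compounds for 5 hr at 37 C. Beta-lactamase reporter read with LiveBLAzer B/G FRET substrate after 2 hr at room temperature, 405 nm excitation, 460 and 530 nm emission.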

Experiment [6] can be described thus: qHTS assay to identify small molecule antagonists of the retinoid-related orphan receptor gamma (ROR-gamma) signaling pathway - cell viability counter screen (AID 1159520). Further: nearly all actives have a fitted effect of over 50% in size. The method in brief:
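Tet-on ROR gamma CHO cells were given compounds for 2 hr, then doxycycline hyclate at 1 uM final, and incubated 16 hr at 37 C. Viability was measured as ATP content by CellTiter-Glo luminescence.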

In experiment [7] the target is Nuclear receptor ROR-gamma (Homo sapiens) (UniProt P51449). In words: qHTS assay to identify small molecule antagonists of the retinoid-related orphan receptor gamma (ROR-gamma) signaling pathway (AID 1159521; further: nearly all actives have a fitted effect of over 50% in size; further: potency means the concentration at half of the fitted maximal effect). A digest of the protocol: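 Inducible-expression reporter assay: doxycycline (1 uM final) switched on RORγ in CHO cells bearing a ROR response element-luciferase construct, with test compounds present from 2 h beforehand. Decreased luminescence after 16 h defined antagonist activity.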

Experiment [8] can be described thus: qHTS assay to identify small molecule agonists of the AP-1 signaling pathway - cell viability counter screen (AID 1159525; calls by dose curve; further: nearly all actives have a fitted effect of over 55% in size). The method in brief: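 AP-1-bla ME-180 cells in Opti-MEM with 0.5% dialyzed FBS, compound exposure 5 h at 37 C in 15-point titration. Viability read in the same wells as ATP content by CellTiter-Glo luminescence, normalised to tetra-n-octylammonium bromide and DMSO controls.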

Experiment [9] in a line: qHTS assay to identify small molecule agonists of the AP-1 signaling pathway (AID 1159526; calls by dose curve).
Experiment [10] concerns the target Retinoic acid receptor RXR-alpha (Homo sapiens) (UniProt P19793). In words: qHTS assay to identify small molecule agonists of the RXR signaling pathway (AID 1159527; calls by dose curve; further: nearly all actives have a fitted effect of over 35% in size). The method in brief:
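Compounds in DMSO were added to RXR-alpha-UAS-bla HEK 293T cells kept in 2% charcoal-stripped serum, and incubated 16 hr at 37 C with 5% CO2. Reporter signal came from a 2 hr B/G FRET substrate step.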

Experiment [11] in a line: qHTS assay to identify small molecule antagonists of the retinoid acid receptor (RAR) signaling pathway - cell viability counter screen (AID 1159551). Further: nearly all actives have a fitted effect of over 35% in size. The method in brief:
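C3RL4 RARE-luciferase cells, 1,000/well, incubated overnight, then dosed with compound plus 1 uM retinol (final). After 6 hr at 37 C, viability read by CellTiter-Glo ATP luminescence following 30 min at room temperature.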

A short description of experiment [12]: qHTS assay to identify small molecule agonists of the retinoic acid receptor (RAR) signaling pathway (AID 1159553). A digest of the protocol:
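C3RL4 RARE-luciferase cells were seeded at 1,000/well and grown overnight at 37 C, then exposed to compounds for 6 hr at 37 C, 5% CO2. Luciferase reagent was added and luminescence was read after 30 min at room temperature.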

Experiment [13] is described as follows: qHTS assay to identify small molecule agonists of the RXR signaling pathway - cell viability counter screen (AID 1159529). The method in brief:
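Counter screen: CellTiter-Glo luminescence. Cells: RXR-alpha-UAS-bla HEK 293T. Medium: 2% charcoal-stripped FBS. Treatment: 16 h, 37 C. Reagent incubation: 30 min, RT.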

The nature of experiment [14]: qHTS assay to identify small molecule antagonists of the retinoic acid receptor (RAR) signaling pathway (AID 1159552; further: nearly all actives have a fitted effect of over 50% in size). A digest of the protocol: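 Antagonism of retinol-induced RARE reporter activity was measured in C3RL4 cells. Exposure to compounds and 1 uM final retinol lasted 6 hr at 37 C, with luminescence as endpoint.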

Where “and” joins values, the source holds several entries; their conditions need not be identical. Identical values can stand only once. Records with an inconclusive call do not appear. Some compounds were tested as several samples or in several runs, with calls that do not always agree. Calls of active or inactive are those of the source. Unless noted, the call rests on the fitted dose curve; in most records, active means well fitted curve in the direction sought with a large enough effect in the repeat runs; inconclusive means weak or mixed curves; inactive means no such curve, though single readings can be large; an effect the other way counts as inactive or inconclusive.

Retinoic acid receptor RXR-alpha (Homo sapiens), sequence (P19793 whole entry, looked up): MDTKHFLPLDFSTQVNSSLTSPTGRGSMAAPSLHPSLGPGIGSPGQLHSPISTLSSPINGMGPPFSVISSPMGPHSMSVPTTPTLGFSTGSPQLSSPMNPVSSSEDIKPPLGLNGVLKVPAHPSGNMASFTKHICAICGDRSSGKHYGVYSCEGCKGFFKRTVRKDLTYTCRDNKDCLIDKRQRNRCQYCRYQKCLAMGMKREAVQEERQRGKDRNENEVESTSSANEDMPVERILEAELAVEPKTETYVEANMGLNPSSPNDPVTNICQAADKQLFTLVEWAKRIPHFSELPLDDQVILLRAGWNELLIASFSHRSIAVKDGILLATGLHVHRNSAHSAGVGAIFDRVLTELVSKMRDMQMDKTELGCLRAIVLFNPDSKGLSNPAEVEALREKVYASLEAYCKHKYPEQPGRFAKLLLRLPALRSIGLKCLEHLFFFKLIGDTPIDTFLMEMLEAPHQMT

On to `Nc1nc(N)nc(NC2CC2)n1`, for which the Potency result in experiment [1] is “inactive and 43.6 µM (active)”. Besides, the outcome in experiment [2], in [3], in [4], in experiment [5], in [6] and in [8] was inactive. For the same molecule, in experiment [11], the outcome was inactive. The Potency result in experiment [7], in experiment [9], in experiment [10] and in experiment [12] was “inactive” throughout.

For `CC(C)CCCCCCOC(=O)c1ccccc1C(=O)OCCCCCCC(C)C`, the Potency result in experiment [1], in experiment [9] and in experiment [10] was “inactive” each time. The molecule was classed as inactive in experiment [2], in experiment [3], in [4], in experiment [5], in experiment [6] and in [8]. For the same molecule, the outcome in [13] and in experiment [11] was inactive.

Regarding `CNC(=O)O/N=C/C(C)(C)SC`, the Potency entry in experiment [1], in experiment [7], in [9], in experiment [10], in [14] and in experiment [12] was “inactive” each time. In addition, the outcome in experiment [2], in [3], in [4], in [5], in [6] and in [8] was inactive. Further, the molecule was called inactive in experiment [11].

With `C[C@]12CC[C@H](O)CC1=CC[C@@H]1[C@@H]2CC[C@]2(C)C(=O)CC[C@@H]12`, the Potency result in experiment [1], in experiment [9] and in experiment [12] was “inactive” throughout. The call in experiment [2], in experiment [4], in [5], in experiment [6], in [8] and in experiment [13] was inactive. Further, the outcome in [11] was inactive. The Potency in experiment [7] was 24.4 µM (active) and 24.3 µM (active).

In the case of `Cc1ccc(O)c(C)c1`, the Potency result in experiment [1], in experiment [7], in experiment [9], in [10] and in [12] was “inactive” each time. Moreover, the call in [2], in experiment [3], in [4], in experiment [5], in experiment [6] and in experiment [8] was inactive. Further, the result in [13] and in [11] was inactive.

On to `Cc1cccc(N)c1`, for which the Potency entry in [1], in experiment [7], in [9], in experiment [10] and in experiment [12] was “inactive” each time. In addition, the call in experiment [2], in [3], in [4], in experiment [5], in [6] and in experiment [8] was inactive. In addition, the molecule was called inactive in experiment [11].

For `Oc1c(Br)cc(Br)cc1Br`, the Potency result in experiment [1], in [7], in experiment [9], in experiment [10] and in [12] was “inactive” throughout. The result in experiment [2], in experiment [3], in [4], in experiment [5], in [6] and in experiment [8] was inactive. In addition, the call in experiment [11] was inactive.

As to `CCOP(=S)(OCC)Oc1ccc([N+](=O)[O-])cc1`, the Potency entry in [1], in experiment [7], in experiment [9], in [10] and in [12] was “inactive” in each case. The outcome in [2], in experiment [3], in experiment [4], in experiment [5], in experiment [6] and in [8] was inactive. Also, the molecule was classed as inactive in experiment [11].

For `CC[N+](=O)[O-]`, the Potency entry in [1], in experiment [7], in [9], in experiment [10] and in experiment [12] was “inactive” in each case. In addition, the outcome in experiment [2], in experiment [3], in experiment [4], in [5], in experiment [6] and in [8] was inactive. Moreover, the result in experiment [13] and in [11] was inactive.

In the case of `O=C(O)c1cc(Oc2ccc(C(F)(F)F)cc2Cl)ccc1[N+](=O)[O-]`, the Potency result in experiment [1], in experiment [7], in experiment [9], in [10] and in [12] was “inactive” each time. Also, the molecule was called inactive in experiment [2], in experiment [3], in [4], in experiment [5], in experiment [6] and in experiment [8]. Further, the result in experiment [13] and in experiment [11] was inactive.

Take `OCC(O)CCl` (centres undefined): the Potency entry in experiment [1], in experiment [7], in experiment [9], in experiment [10], in [14] and in experiment [12] was “inactive” in each case. Further, the outcome in [3], in experiment [4], in [5], in experiment [6], in [8] and in experiment [11] was inactive.
